Bioassay records (PubChem)
PP1 inh – counter-screen for PP5 inhibitors: inhibitors of human PP1-alpha; hit rate 0.9% among 320,000; AID 2235; inhibition, % at 6.7 µM; purified PP1alpha, OMFP fluorescence;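 active means inhibition above the mean inhibition of all tested compounds plus 3 SD, computed separately for each screening campaign, cut at about 15% in these data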
pPAFAH FP inh – pPAFAH (human) enzyme inhibition; Q13093; recombinant pPAFAH, FP-rhodamine probe fluorescence polarization; inhibition, % at 3.39 µM; hit rate 1.5% among 330,000; AID 463082;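 active means inhibition above the mean inhibition across the screen plus 3 SD, cut at about 25% in these data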;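 further: inhibitors block binding of the rhodamine activity-based probe so polarization drops; 0% = enzyme with DMSO and 100% = wells lacking pPAFAH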
PAFAH1B2 FP inh – blocks human PAF acetylhydrolase 1b catalytic subunit 2 | hit rate 1.2% among 340,000 | AID 492953 | inhibition, % at 3.39 µM | recombinant PAFAH1B2, FP-rhodamine activity probe, fluorescence polarization | P68402;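 active means inhibition above the mean of all tested compounds plus 3 SD, cut at about 24% in these data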;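 further: 0% = enzyme with DMSO and 100% = wells lacking PAFAH1B2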
PAFAH1B3 FP inh – blocks human PAF acetylhydrolase 1B catalytic subunit 3 | recombinant PAFAH1B3, FP-rhodamine probe, fluorescence polarization | Q15102 | hit rate 0.28% among 340,000 | AID 492972 | inhibition, % at 3.39 µM;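 active means inhibition above the screen-wide average of all tested compounds plus 3 SD, cut at about 25% in these data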;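 further: 0% = enzyme with DMSO only and 100% = wells lacking PAFAH1B3 protein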
Target sequence (Q15102 whole entry, looked up): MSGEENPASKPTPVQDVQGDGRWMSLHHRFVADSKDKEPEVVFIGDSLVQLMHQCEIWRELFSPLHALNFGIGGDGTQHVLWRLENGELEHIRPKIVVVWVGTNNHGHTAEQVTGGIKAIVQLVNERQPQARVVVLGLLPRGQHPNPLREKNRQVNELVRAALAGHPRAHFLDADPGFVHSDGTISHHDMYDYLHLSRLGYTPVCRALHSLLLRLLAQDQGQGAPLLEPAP
PAFAH2 inh – PAFAH2 (human) inhibition; Q99487; recombinant PAFAH2, FP-rhodamine activity probe, fluorescence polarization; hit rate 0.99% among 340,000; inhibition, % at 3.39 µM; AID 492956;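 active means inhibition above the mean over all tested compounds plus 3 SD, cut at about 30% in these data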;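 further: inhibitors block probe labeling of enzyme so polarization drops; 0% = enzyme with DMSO and 100% = wells lacking PAFAH2 protein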
PP5 primary – inhibitors of human protein phosphatase 5 (PP5); hit rate 0.18% among 320,000; inhibition, % at 6.7 µM; purified PP5c, OMFP substrate fluorescence; P53041;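 active means inhibition above the campaign's mean inhibition across all tested compounds plus 3 SD, cut at about 9.5% in these data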;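 further: 0% = DMSO only and 100% = 100 µM cantharidin control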
Target sequence (P53041 whole entry, looked up): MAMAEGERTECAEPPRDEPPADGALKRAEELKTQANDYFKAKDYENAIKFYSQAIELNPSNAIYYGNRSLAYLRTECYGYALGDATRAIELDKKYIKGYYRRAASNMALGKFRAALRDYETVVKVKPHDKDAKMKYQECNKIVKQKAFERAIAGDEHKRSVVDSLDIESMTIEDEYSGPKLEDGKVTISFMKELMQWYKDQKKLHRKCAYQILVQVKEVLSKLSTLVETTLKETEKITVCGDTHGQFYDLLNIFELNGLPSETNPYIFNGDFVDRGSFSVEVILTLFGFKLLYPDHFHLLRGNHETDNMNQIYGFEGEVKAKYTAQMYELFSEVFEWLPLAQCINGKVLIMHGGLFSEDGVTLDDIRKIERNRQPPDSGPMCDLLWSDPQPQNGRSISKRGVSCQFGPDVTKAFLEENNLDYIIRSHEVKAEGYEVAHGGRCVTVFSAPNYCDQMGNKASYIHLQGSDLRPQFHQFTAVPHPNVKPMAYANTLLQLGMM
PAFAH2 confirm – PAFAH2 (human) inhibition, confirmed. inhibition, % at 3.39 µM. recombinant PAFAH2, FP-rhodamine activity probe, fluorescence polarization. hit rate 65% among 2,300. shares compounds with PAFAH2 inh. AID 493030;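 active means mean inhibition over three repeats above a set limit taken from the earlier primary screen, cut at about 30% in these data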;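 further: inhibitor blocks binding of rhodamine activity probe so polarization falls; 0% = enzyme with DMSO and 100% = wells lacking PAFAH2 protein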
* = called active by the depositor. An excerpt weighted towards active compounds, which were near 3.4% of everything screened.

Cc1ccc(C(=O)OCC(=O)NCCc2ccccc2)cc1C was read as PP1 inh -2.6, pPAFAH FP inh 13.3, PAFAH1B2 FP inh 4.5, PAFAH1B3 FP inh 0.7, PAFAH2 inh 57.4*, PP5 primary 5.3 and PAFAH2 confirm 32.9*.
`Cc1ccc(NC(=O)COC(=O)/C=C/c2ccccc2)cc1S(=O)(=O)N1CCOCC1` gave PP1 inh -4.5, pPAFAH FP inh -1.3, PAFAH1B2 FP inh 1.4, PAFAH1B3 FP inh -4.1, PAFAH2 inh 58.4*, PP5 primary -2.6 and PAFAH2 confirm 34.0*.
For O=C(OCc1cc(=O)n2ccsc2n1)c1ccccc1O the results were pPAFAH FP inh -0.3, PAFAH1B2 FP inh 5.0, PAFAH1B3 FP inh 2.0 and PAFAH2 inh 2.7.
Screening COc1cc(C(C)=O)ccc1COc1ccc(C(=O)OCC(=O)NC(C)(C)C)cc1OC returned PP1 inh -2.7, pPAFAH FP inh 19.8, PAFAH1B2 FP inh -2.3, PAFAH1B3 FP inh -3.1, PAFAH2 inh 73.5*, PP5 primary -1.1 and PAFAH2 confirm 79.1*.
`COc1cccc(-n2sc3c(c2=S)-c2cc(OC)ccc2NC3(C)C)c1` gave PP1 inh -1.1, pPAFAH FP inh 15.9, PAFAH1B2 FP inh 2.5, PAFAH1B3 FP inh 3.5, PAFAH2 inh 3.0 and PP5 primary 1.4.
Screening COc1cc(/C=C/C(=O)OCC(=O)NC2CC2)cc(S(=O)(=O)N2CCc3ccccc32)c1OC returned PP1 inh 1.3, pPAFAH FP inh 8.1, PAFAH1B2 FP inh 2.7, PAFAH1B3 FP inh 3.8, PAFAH2 inh 53.0*, PP5 primary 0.2 and PAFAH2 confirm 37.5*.
For c1coc(-c2ncc[nH]2)c1 the results were PP1 inh -1.5, pPAFAH FP inh -0.8, PAFAH1B2 FP inh 0.0, PAFAH1B3 FP inh 6.1, PAFAH2 inh 3.9 and PP5 primary -0.3.
Screening Cc1ccc(C(=O)OCc2nnc(-c3ccccc3)o2)s1 returned PP1 inh -2.2, pPAFAH FP inh 3.4, PAFAH1B2 FP inh 3.3, PAFAH1B3 FP inh 5.3, PAFAH2 inh 80.8*, PP5 primary -2.6 and PAFAH2 confirm 72.7*.
`O=C(COC(=O)c1ccc(O)cc1)Nc1ccccc1[N+](=O)[O-]` gave PP1 inh 0.3, pPAFAH FP inh 0.2, PAFAH1B2 FP inh 0.1, PAFAH1B3 FP inh 6.4, PAFAH2 inh 68.9*, PP5 primary -5.3 and PAFAH2 confirm 67.5*.
For COc1ccc(-c2cc(C(F)F)n3ncc(C(=O)N4CCc5ccccc54)c3n2)cc1 the results were PP1 inh 4.3, pPAFAH FP inh -1.1, PAFAH1B2 FP inh 6.5, PAFAH1B3 FP inh 8.1, PAFAH2 inh -2.3 and PP5 primary 6.2.
For CCOc1ccc2nc(SCC(=O)N3CCCCCC3)c(C#N)cc2c1 the results were PP1 inh -0.8, pPAFAH FP inh 2.4, PAFAH1B2 FP inh -0.6, PAFAH1B3 FP inh -0.4, PAFAH2 inh -14.0 and PP5 primary 0.9.
For O=S(=O)(Nc1nc2ccccc2nc1NCc1ccco1)c1ccc(Cl)cc1 the results were PP1 inh 3.2, pPAFAH FP inh 20.3, PAFAH1B2 FP inh 12.2, PAFAH1B3 FP inh 8.9, PAFAH2 inh 10.1 and PP5 primary 0.8.
O=C(OCc1nnc(-c2ccccc2)o1)c1ccc2c(c1)OCO2 was read as PP1 inh -0.5, pPAFAH FP inh 3.2, PAFAH1B2 FP inh 1.9, PAFAH1B3 FP inh -2.9, PAFAH2 inh 57.9*, PP5 primary 0.3 and PAFAH2 confirm 60.3*.
`CC1CCc2sc(C(=O)OCC(=O)NCc3ccccc3)cc2C1` (stereo unspecified) gave PP1 inh 1.4, pPAFAH FP inh 9.2, PAFAH1B2 FP inh 2.6, PAFAH1B3 FP inh 8.1, PAFAH2 inh 37.6*, PP5 primary 0.8 and PAFAH2 confirm 39.6*.
Cc1ccsc1C(=O)OCC(=O)NC1CCCC1 was read as PP1 inh 0.3, pPAFAH FP inh 21.1, PAFAH1B2 FP inh 3.2, PAFAH1B3 FP inh -2.7, PAFAH2 inh 63.4*, PP5 primary 1.3 and PAFAH2 confirm 46.7*.
Screening O=C(COC(=O)c1ccccc1OC(F)F)Nc1ccc(N2CCCCC2)cc1 returned PP1 inh -0.4, pPAFAH FP inh 22.5, PAFAH1B2 FP inh 3.0, PAFAH1B3 FP inh 10.2, PAFAH2 inh 41.7*, PP5 primary 0.1 and PAFAH2 confirm 37.0*.
Cc1cccn2c(Nc3ccccc3)c(-c3ccccn3)nc12 was read as PP1 inh 12.3, pPAFAH FP inh 15.7, PAFAH1B2 FP inh 1.5, PAFAH1B3 FP inh -2.8, PAFAH2 inh 3.2 and PP5 primary 0.3.
Screening COc1cc(/C=N/n2c(COc3ccccc3)n[nH]c2=S)cc(Br)c1O returned PP1 inh 1.4, pPAFAH FP inh 3.6, PAFAH1B2 FP inh 9.7, PAFAH1B3 FP inh 7.0, PAFAH2 inh 51.6*, PP5 primary 1.7 and PAFAH2 confirm 38.3*.
`O=C(O)C(Cc1ccccc1)N1C(=O)/C(=C/C=C/c2ccco2)SC1=S` (stereo unspecified) gave PAFAH1B2 FP inh 10.8, PAFAH1B3 FP inh 12.1, PAFAH2 inh 59.9* and PAFAH2 confirm 47.0*.
Screening N#Cc1ccccc1COC(=O)c1ccc2c(c1)OCO2 returned PP1 inh -6.9, pPAFAH FP inh 3.0, PAFAH1B2 FP inh 1.6, PAFAH1B3 FP inh 0.3, PAFAH2 inh 8.0 and PP5 primary 2.2.
`CC1(C2CC2)NC(=O)N(CC(=O)N2CCN(c3ccccc3Cl)CC2)C1=O` (stereo unspecified) gave PAFAH1B2 FP inh -2.3, PAFAH1B3 FP inh -7.8 and PAFAH2 inh 4.9.
COc1ccc(CC(=O)OCC(=O)Nc2ccc3c(c2)OCCO3)cc1OC was read as PP1 inh -0.9, pPAFAH FP inh 4.3, PAFAH1B2 FP inh -2.3, PAFAH1B3 FP inh 5.6, PAFAH2 inh 1.9 and PP5 primary -1.0.
For CCOc1ccc(C(=O)NCC(=O)OCc2nnc(-c3ccccc3)o2)cc1OCC the results were PP1 inh -1.1, pPAFAH FP inh 0.6, PAFAH1B2 FP inh 2.3, PAFAH1B3 FP inh 3.9, PAFAH2 inh 59.5*, PP5 primary -0.9 and PAFAH2 confirm 53.4*.
CCOc1ncccc1C(=O)OCc1nnc(-c2ccccc2)o1 was read as PP1 inh -0.4, pPAFAH FP inh 5.6, PAFAH1B2 FP inh 0.7, PAFAH1B3 FP inh 6.6, PAFAH2 inh 47.1*, PP5 primary 1.2 and PAFAH2 confirm 45.1*.
CCN(CC)c1ccc(S(=O)(=O)N2CCOCC2)cc1NC(=O)COC(=O)C1=COCCO1 was read as PAFAH1B2 FP inh 0.6, PAFAH1B3 FP inh 5.1 and PAFAH2 inh 14.4.
COc1ccc(/C=C/C(=O)OCC(=O)N2CCCCCC2)c(OC)c1 was read as PP1 inh -0.6, pPAFAH FP inh -1.1, PAFAH1B2 FP inh 0.9, PAFAH1B3 FP inh -10.6, PAFAH2 inh 44.3*, PP5 primary 1.6 and PAFAH2 confirm 36.0*.
Screening Cc1ccc(Cl)cc1N1CCN(C(=O)c2ccc3c(c2)CCN3S(C)(=O)=O)CC1 returned PP1 inh -9.6, pPAFAH FP inh 5.7, PAFAH1B2 FP inh 2.8, PAFAH1B3 FP inh -3.5, PAFAH2 inh -1.4 and PP5 primary 4.5.
